The source of these data is PubChem BioAssay (Tox21).

Calls of active or inactive are those of the source. A call without a number means that no potency is given here. Calls follow the shape of the full dose curve.
Potency is read from the fitted curve at half-maximal effect.

A short description of this assay: qHTS assay to identify small molecule agonists of the sonic hedgehog signaling (Shh) pathway (AID 1259368). Also: nearly all actives have a fitted effect of over 15% in size. Particulars: NIH/3T3 Gli1-Luc reporter, luciferase, 24 h; series mostly up to 92.4 µM. The method in brief: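 Luminescence was read after 30 min at room temperature with luciferase reagent. Before that, 3T3Gli1-Luc cells (NIH/3T3 clone, stable Gli1-Luc reporter; 2,000/well) were exposed to compounds for 24 hr at 37C, 5% CO2, compounds being added 4 hr post-plating.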
A general note: Quantitative high-throughput screening tests each substance at several concentrations.
In the case of `C=CC(=O)NC(C)C`, the Potency entry was “inactive”. As to `CCCCCCCCCCCCCCCC(=O)OCC`, the Potency result is “inactive”.

With `CC(C)(C)C1(CCc2ccc(Cl)cc2)CO1` (stereo not drawn), the Potency entry is “inactive”. With `CC(=O)Oc1cccc(O)c1` the entry was “inactive”; with `CSCC[C@H](NC(=O)[C@H](Cc1c[nH]c2ccccc12)NC(=O)CCNC(=O)OC(C)(C)C)C(=O)N[C@@H](CC(=O)O)C(=O)N[C@@H](Cc1ccccc1)C(N)=O`, “inactive”; with `O=C(Oc1ccccc1)c1ccc2ccccc2c1O`, “inactive”.

With `CC(C)(C)S`, the Potency result is “inactive”. With `CC[C@H]1OC(=O)[C@H](C)[C@@H](O[C@H]2C[C@@](C)(OC)[C@@H](O)[C@H](C)O2)[C@H](C)[C@@H](O[C@@H]2O[C@H](C)C[C@H](N(C)C)[C@H]2O)[C@](C)(O)C[C@@H](C)/C(=N\OCOCCOC)[C@H](C)[C@@H](O)[C@]1(C)O` the entry was “inactive”. For `FC(F)(F)C(F)(F)C(F)(F)C(F)(F)CCI` the value was “inactive”; for `O=c1[nH]c2cc(C(F)(F)F)c(N3CCOCC3)cc2n(CP(=O)(O)O)c1=O`, “inactive”. With `C=Cc1ccc(OC(C)=O)cc1` the entry was “inactive”; with `CCCCCCCC(=O)OCCCCCC`, “inactive”. With `CCCCCCCCCCCC(=O)OCC(O)CO` (stereo not drawn), the Potency result is “inactive”.

For `O=C(O)CCC(=O)OC[C@@H](NC(=O)C(Cl)Cl)[C@H](O)c1ccc([N+](=O)[O-])cc1`, the Potency entry is “inactive”. With `CCOC(=O)N1CCC(Nc2ccc(Cl)cc2N)CC1` the entry was “inactive”. With `NC(=O)c1ccccc1[N+](=O)[O-]` the entry was “inactive”; with `O=C1[C@@H]2[C@H]3CC[C@H](C3)[C@@H]2C(=O)N1CCCCN1CCN(c2ncccn2)CC1`, “inactive”; with `CC(=O)C(=O)CC(C)C`, “inactive”. `CCCCCCCC/C=C\CCCCCCCC(=O)OCCO`: the Potency entry is “inactive”. Regarding `C1CCCCC1`, the Potency entry is “inactive”. For `O=C1OC(=O)c2c(Br)c(Br)c(Br)c(Br)c21` the value was “inactive”; for `O=C(NS(=O)(=O)/C=C/c1ccccc1)c1ccc(F)cc1Cl`, “inactive”; for `CN1CCCN(C(c2ccccc2)c2ccc(Cl)cc2)CC1` (stereo not drawn), “inactive”. With `CNc1c2c(nn1C)CCCC2` the entry was “inactive”.

On to `CCCCC[C@H](O)/C=C/[C@H]1[C@H](O)CC(=O)[C@@H]1C/C=C\CCCC(=O)O`, for which the Potency was 10.6 µM (active).

As to `CCSC(=O)N(CC)CC`, the Potency result was “inactive”. With `COC(C)(C)OC` the entry was “inactive”; with `c1ccc(CCCc2ccncc2)cc1`, “inactive”; with `CCCCCCCC/C=C/C(=O)O`, “inactive”. For `O=C(O)CCC(=O)c1ccc(-c2ccccc2)cc1` the value was “inactive”. For `CCN(CC)c1cccc(O)c1` the value was “inactive”; for `O=C1NC(=O)c2cccc3cccc1c23`, “inactive”. `CC(C)c1ccc(C(=O)N=C(N)N)cc1S(C)(=O)=O`: the Potency result was “inactive”. With `O=C(CCS)OCC(COC(=O)CCS)(COC(=O)CCS)COC(=O)CCS` the entry was “inactive”; with `Cc1ccc2c(c1)CCCN2`, “inactive”; with `CC(C)(O)CCc1ccccc1`, “inactive”. For `Nc1cccc2c(N)cccc12` the value was “inactive”; for `CCN(CC)C(=O)/C(C#N)=C/c1cc(O)c(O)c([N+](=O)[O-])c1`, “inactive”.
